Hits are enriched below; roughly 12% of the tested compounds scored in any of these assays.
AmpC detergent = blocks E. coli AmpC beta-lactamase in detergent assay | AmpC hydrolysis of nitrocefin, absorbance 480 nm, 0.01% Triton | Potency, µM (titrated, usually from 114 µM), for inactives: top-dose activity change, negative = inhibition, most hits filed as inhibitors | actives 0.041% (n = 370,000);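 also: 0% = no-compound wells and -100% = no-enzyme wells; nearly all actives have a fitted effect of over 25% in size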
Target sequence (P00811 whole entry, looked up): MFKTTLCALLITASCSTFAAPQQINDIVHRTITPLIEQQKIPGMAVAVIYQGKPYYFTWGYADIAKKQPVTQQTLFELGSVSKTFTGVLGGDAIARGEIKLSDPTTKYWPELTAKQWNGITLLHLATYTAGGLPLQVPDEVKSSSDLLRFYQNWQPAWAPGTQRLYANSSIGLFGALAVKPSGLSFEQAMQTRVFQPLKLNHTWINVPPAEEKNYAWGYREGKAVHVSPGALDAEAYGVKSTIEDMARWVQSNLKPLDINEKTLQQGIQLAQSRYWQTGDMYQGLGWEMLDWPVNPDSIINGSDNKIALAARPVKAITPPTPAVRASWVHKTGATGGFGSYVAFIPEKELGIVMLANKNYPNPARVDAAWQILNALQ
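AmpC (5.3 nM in the dispensed reagent) in 20 mM phosphate pH 7.0 with 0.01% (detergent screen) or 0.0001% Triton X-100 was preincubated with compounds for 15 min at room temperature. Nitrocefin was then added from an 800 uM solution, and hydrolysis was followed at 480 nm.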
SARS PLpro yeast = blocks SARS-CoV papain-like protease in a yeast assay | AID 485353 | actives 0.19% (n = 330,000) | Potency, µM (titrated, usually from 32.9 µM), for the others: at the highest dose activity, positive = growth rescue, hits mostly activators | S. cerevisiae expressing SARS-CoV PLpro, growth rescue; calls by dose curve; also: 0% is about no effect; nearly all actives have a fitted effect of over 55% in size
AmpC inh no detg = inhibitors of E. coli AmpC beta-lactamase without detergent; AmpC nitrocefin hydrolysis, absorbance 480 nm, 0.0001% Triton; Potency, µM (highest dose often 57.1 µM), for the others: at the top dose activity change, negative = inhibition, most hits filed as inhibitors; actives 0.52% (n = 330,000); AID 485341;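 also: plate controls were no compound for no effect and no enzyme for full effect; nearly all actives have a fitted effect of over 20% in size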
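20 mM phosphate pH 7.0 + 0.01% (detergent screen) or 0.0001% Triton X-100; 5.3 nM AmpC reagent; cpd preinc 15 min RT; nitrocefin (800 uM stock) to start; A480 q20 s × 4 min; Activity was normalised to no-enzyme and no-compound control wells.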
Pf growth 96h = P. falciparum growth inhibition at 96 hours; actives 6.9% (n = 320,000); AID 504834; P. falciparum luciferase reporter growth, 96 h; Potency, µM (top dose mostly 28.7 µM), for inactives: at the top dose activity change, negative = inhibition, hits mostly inhibitors; also: % is scaled to controls: 0 for no effect and ±100 for the full control effect
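Luminescence readout: decreased luciferase signal marks inhibited growth of reporter-expressing P. falciparum in infected red cells (2% hematocrit, 0.05% parasitemia final), exposed to compound two generations (96 h, 37 C, 5% CO2).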
Sm TGR block = inhibitors of Schistosoma mansoni thioredoxin glutathione reductase; Q962Y6; purified TGR, DTNB reduction, TNB absorbance 405 nm; Potency, µM (doses to about 114 µM), inactives show at the highest dose activity change, negative = inhibition, actives largely listed as inhibitors; actives 3% (n = 360,000); AID 485364; also: % is scaled to controls: 0 for no effect and ±100 for the full control effect; nearly all actives have a fitted effect of over 60% in size
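First, TGR (20 nM dispensed) and NADPH were mixed with compound. Second, a 15 min room-temperature incubation followed. Third, further NADPH and then DTNB were added to start the reaction. Finally, TNB absorbance was monitored kinetically.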
Pf growth 48h = inhibits P. falciparum growth in the first generation, 48 h. Potency, µM (titrated, usually from 28.7 µM), for the others: top-dose activity change, negative = inhibition, hits mostly inhibitors. P. falciparum luciferase growth in erythrocytes, 48 h. actives 5.9% (n = 310,000); also: % is scaled to controls: 0 for no effect and ±100 for the full control effect
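Luminescence readout; reporter = integrated firefly luciferase in P. falciparum. RBC culture at 2% hematocrit, 0.1% parasitemia final, 37 C/5% CO2; decreased signal taken as growth inhibition.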
* hit, by the source's call; ? = inconclusive; nt = not tested or not shown; [ ] = dose if it differs, or a comment. Unless noted, calls follow the shape of the dose curve; as a rule, active = well fitted curve in the direction sought with a large enough effect; inconclusive = small, poorly fitted or top-dose-only effect, or another doubt; inactive = no such curve, though single readings can be large; an effect the other way counts as inactive or inconclusive. Potency is read from the fitted curve at half-maximal effect.

SMILES | AmpC detergent | SARS PLpro yeast | AmpC inh no detg | Pf growth 96h | Sm TGR block | Pf growth 48h
COCCNC(=O)C(c1ccccc1F)N(C(=O)C(=O)NC1CCCC1)C1CCCCC1 (centres undefined) | 7.2% | -0.8% | 88.9% | 11.7µM* | -3.7% | -4.0%
COc1cc(C2CC(=O)N(CC(=O)NCc3ccco3)c3ccccc3S2)cc(OC)c1OC (centres undefined) | 0.0% | 2.2% | 70.0% | 85.0% | -35.3% | 10.4µM*
CC(=O)c1c(C)[nH]c(C(=O)OCC(=O)Nc2ccc(Cl)c(S(=O)(=O)N(C)C)c2)c1C | 0.2% | 0.5% | -39.6% | 6.57µM* | -9.4% | 1.17µM*
Cc1onc(-c2c(F)cccc2Cl)c1C(=O)OCC(=O)NC1CC1 | ? | -0.1% | -0.5%[11.4 µM] | 10.0% | 4.7% | 8.9%
CCOc1ccc(C(C)=O)cc1COC(=O)CNC(=O)C12CC3CC(CC(C3)C1)C2 | nt | -14.2% | 22.5% | nt | nt | nt
O=C(CCN1C(=O)/C(=C/c2ccccc2Cl)SC1=S)N1CCOCC1 | 11.0% | 3.6% | -9.7% | ? | 0.5% | 13.1µM*
Cc1oc(-c2ccc(Cl)cc2)nc1CS(=O)CC(=O)NCc1cccs1 (centres undefined) | ? | 14.0% | 35.3% | ? | ? | nt
Cc1nc(C)c(-c2csc(N)n2)s1 | -1.3% | -0.6% | -8.9% | 0.329µM* | 0.6% | -12.1%
COc1cccc(/C=C/C(=O)OCC(=O)Nc2ccc(S(=O)(=O)N3CCCC3)cc2)c1 | -8.5% | 16.2% | -6.5% | 9.8% | -1.3% | 21.3%
Cc1cccn2c(=O)c3cc(C(=O)NC(C)c4ccccc4)c(=N)n(CCCn4ccnc4)c3nc12 (centres undefined) | -12.1% | -0.6% | 25.6% | 0.415µM* | 10.0% | 0.415µM*
Cc1ccc(Cn2c(C)c(CNCCCc3ccccc3)c(C(=O)O)c2C)cc1 | 21.5% | nt | nt | nt | -1.0% | nt
CCCCCC(O)C1C(=O)OC(C)C(O)\C=C/C=C\C=C/C=C\C=C(\C)C(O)C(O)C(O)CC(O)CC(O)CC(O)CC(O)CC1O (centres undefined) | nt | nt | nt | 6.5% | nt | 2.4%
Cc1ccc(-c2nc(CS(=O)CC(=O)NC3CCCC(C)C3C)c(C)o2)cc1 (centres undefined) | 1.2% | -1.6% | 142.1% | -11.3% | 44.7µM* | 21.3%
COc1cc(CNCCN2CCOCC2)ccc1OCc1ccc(Cl)cc1Cl | 2.5% | -23.7% | 124.2% | 2.33µM* | 0.2% | 9.28µM*
O=C(NC1CCCC(C(F)(F)F)C1)c1ccc([N+](=O)[O-])o1 (centres undefined) | nt | nt | 0.1% | nt | nt | nt
CCN(CC)c1ccc(N2C(=O)CSC2=S)cc1 | 1.1% | 0.9% | 6.4% | ? | -3.1% | ?
Cc1ccc(N(C)C(=O)Oc2ccc(C(=O)c3ccc(Cl)cc3)cc2)cc1 | 6.5% | 7.0% | -20.6% | 4.65µM* | 19.9% | -4.8%
Cn1c(N2CCN(C(c3ccccc3)c3ccccc3)CC2)nc2ccccc21 | -0.5% | -9.2% | -4.8% | 13.1µM* | 11.6% | ?
CC(C)C[C@H]1CN=C(Nc2ccccc2)N1CCCC1CCCC1 | -2.6% | -7.0% | 42.8% | 11.7µM* | 10.6% | ?
COc1ccc2c(c1)OC[C@H]1[C@H]2N2C(=O)c3cc(Cl)ccc3NC(=O)[C@@]2(C)[C@H]1c1ccccc1 | 2.9% | 2.3% | -18.4% | 3.29µM* | 6.1% | 9.28µM*
CC(=O)Nc1ccc(S(=O)(=O)NC(=O)C23CC4CC(CC(C4)C2)C3)cc1 | -7.6% | 9.1% | -19.9% | 0.928µM* | -2.0%[11.4 µM] | nt
Cc1cc(NC(=O)COc2ccc(C(C)(C)C)cc2)no1 | -5.1% | -3.0% | -18.3% | 27.7% | 3.3% | 16.7%
C=CCOC(Cn1ccnc1)c1ccc(Cl)cc1Cl (centres undefined) | 2.6% | 11.3% | -1.5% | 3.38µM* | -1.6% | 4.15µM*
Cn1c(O)c(/C=C2\C=Nc3ccccc32)c(=O)n(C)c1=O | -1.2% | -6.9% | -13.2% | 45.5% | -28.2% | 0.4%
CCOC(=O)c1cc2sccc2n1CC(=O)Nc1ccc(OC)cc1OC | -1.9% | 1.3% | 20.8% | -1.5%[5.75 µM] | -8.0% | ?
SMILES | AmpC detergent | SARS PLpro yeast | AmpC inh no detg | Pf growth 96h | Sm TGR block | Pf growth 48h
N#CC1=C(N)C(C#N)(C#N)C2(CCC3(CC2)OCCO3)C2CC3(CC=C12)OCCO3 (centres undefined) | 4.9% | 0.5% | 4.6% | -23.0% | ? | ?
Cc1ccc(S(=O)(=O)c2cnc(SCC(=O)Nc3cccc(Cl)c3)nc2N)cc1C | 9.1% | nt | nt | nt | -0.4% | nt
CC(C)(C)CC(=O)NCC(c1ccc2c(c1)OCO2)N1CCN(c2ccccc2)CC1 (centres undefined) | 4.9% | nt | nt | nt | 7.1% | nt
CCOC(=O)c1ccc(NC(=O)CSc2nnc(Cc3cccs3)n2C)cc1 | -15.2% | -5.3% | -18.2% | 8.28µM* | -3.0% | ?
O=C(C1CCC(Cn2c(=O)c3sccc3n(Cc3ccccc3)c2=O)CC1)N1CCOCC1 (centres undefined) | 0.7% | nt | nt | nt | 1.5% | nt
O=C(CCn1nc(-c2ccc(Cl)cc2)ccc1=O)NCCc1ccccc1 | -1.5% | nt | nt | nt | -7.0% | nt
O=C(N/N=C/c1ccncc1)c1cc(-c2ccc(Br)s2)[nH]n1 | -1.1% | 14.4% | -26.2% | 11.7µM* | 3.7% | ?
O=C(Nc1ccc(F)cc1)c1sc2cc(C(F)(F)F)cnc2c1-c1cccs1 | 0.8% | -6.9% | -27.8% | ? | -27.2% | nt
CC(C)CCn1c(N)c(C(=O)OCC2CCCO2)c2nc3ccccc3nc21 (centres undefined) | -11.3% | -8.8% | 104.7% | ? | -3.5% | ?
C=C(C)COc1ccc(-c2nc(N)ncc2Oc2ccc(OC)cc2)c(O)c1 | -11.0% | -0.9% | -12.2% | 3.0% | 0.0% | ?
COc1ccc(NC(=O)c2c(NCc3cccs3)sc3c2CCCCC3)cc1 | -0.7% | nt | nt | nt | 17.8µM* | nt
Cc1cc(C)nc(NC(=O)c2cnc3sccn3c2=O)n1 | ? | -6.4% | 39.8µM* | 40.3% | -1.2% | 25.3%
C=CCOc1c(Br)cc(CNc2ccc(NC(=O)C(C)C)c(OC)c2)cc1OCC | -7.1% | 0.7% | 75.8% | ? | -29.0% | 9.28µM*
O=[N+]([O-])c1ccc(/C=[N+](\[O-])[C@@H]2CCCC[C@@H]2/[N+]([O-])=C/c2ccc([N+](=O)[O-])o2)o1 | 3.3% | -8.0% | -7.4% | ? | 3.55µM* | -2.6%[0.00184 µM]
N=C1/C(=C\c2ccc(OC(=O)c3ccc(F)cc3)cc2)C(=O)N=C2SC(N3CCOCC3)=NN12 | -13.8% | -6.3% | -45.7% | 1.65µM* | -20.2% | 7.9%
COc1ccc(CN2C(=O)c3cccnc3C2=O)cc1S(=O)(=O)N1CCCC(C)C1 (centres undefined) | 0.4% | 1.7% | 36.3% | 14.7µM* | -7.6% | -15.8%
O=C(N/N=C/c1oc(O)c2ccccc12)c1ccccc1O | ? | 8.1% | -29.6% | 65.1% | -1.7% | 29.6%
Cc1cc(-c2ccc(C)c(S(=O)(=O)NCc3cccs3)c2)on1 | 2.4% | nt | nt | nt | 7.8% | nt
